# About 2,000 (36%) of roughly 5,500 compounds were called active. About 18% were inconclusive and are not listed. This is one part of the list. A number with no mark means an inactive call. Rule as the data show it: active = normalized growth mostly below about 0.91 (no sharp cut-off); inconclusive = no clear call, values can overlap the other calls; inactive = mostly above about 0.92.
# Test: chemical genetic growth profiling, strain panel (AID 1159580);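 also: tested at 20 µM; growth read once vehicle control cultures reached saturation at 30 °C; 1 = growth at the plate median or of vehicle wells; lower values mean less growth of the strain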
# Conditions: S. cerevisiae deletion strains, growth OD
# [1] = locus YDL101C, strain DUN1, active compounds read low
# [2] = locus YHR030C, strain SLT2, active compounds read low
# [3] = locus YAL013W, strain DEP1, active compounds read low
# [4] = locus YBR229C, strain ROT2, active compounds read low
# [5] = locus YCL061C, strain MRC1, active compounds read low
# [6] = locus YDR150W, strain NUM1, active compounds read low
# [7] = locus YEL061C, strain CIN8, active compounds read low
# [8] = locus YGR078C, strain PAC10, active compounds read low
# [9] = locus YHR087W, strain rtc3, active compounds read low
# [10] = locus YJR043C, strain POL32, active compounds read low
# [11] = locus YJR075W, strain HOC1, active compounds read low
# [12] = locus YLR039C, strain RIC1, active compounds read low
# [13] = locus YLR058C, strain SHM2 (second series), active compounds read low
# [14] = locus YLR085C, strain ARP6, active compounds read low
# [15] = locus YLR262C, strain YPT6, active compounds read low
# [16] = locus YML094W, strain GIM5, active compounds read low
# [17] = locus YMR219W, strain ESC1, active compounds read low
# [18] = locus YMR263W, strain SAP30, active compounds read low
# [19] = locus YNL153C, strain GIM3, active compounds read low
# [20] = locus YNL298W, strain CLA4 (second series), active compounds read low
# [21] = locus YNL322C, strain KRE1, active compounds read low
# [22] = locus YNR030W, strain Alg12, active compounds read low
# [23] = locus YPL055C, strain LGE1, active compounds read low
# [24] = locus YPL241C, strain CIN2, active compounds read low
# [25] = locus YPR135W, strain CTF4, active compounds read low
smiles,measurement,setting,value
CC(C)(C)c1cc(C(=O)NNc2cccc(Cl)c2)n(Cc2ccccc2)n1,normalized growth,"locus YAR019C, strain CDC15, active compounds read low",0.98
same,normalized growth,"locus YBL105C, strain PKC1, active compounds read low",0.978
same,normalized growth,"locus YBR135W, strain CKS1, active compounds read low",0.983
same,normalized growth,"locus YBR136W, strain MEC1, active compounds read low",0.973
same,normalized growth,"locus YBR160W, strain CDC28, active compounds read low",0.975
same,normalized growth,"locus YDL017W, strain CDC7, active compounds read low",0.987
same,normalized growth,"locus YDL028C, strain MPS1, active compounds read low",0.975
same,normalized growth,[1],0.955
same,normalized growth,"locus YDL108W, strain KIN28, active compounds read low",0.978
same,normalized growth,"locus YDL132W, strain cdc53, active compounds read low",0.969
same,normalized growth,"locus YDL214C, strain PRR2, active compounds read low",0.917
same,normalized growth,"locus YDR052C, strain DBF4, active compounds read low",0.976
same,normalized growth,"locus YDR054C, strain cdc34, active compounds read low",0.979
same,normalized growth,"locus YDR226W, strain ADK1, active compounds read low",0.985
same,normalized growth,"locus YDR477W, strain SNF1, active compounds read low",0.923
same,normalized growth,"locus YER123W, strain YCK3, active compounds read low",0.832
same,normalized growth,"locus YER133W, strain GLC7, active compounds read low",0.926
same,normalized growth,"locus YFL009W, strain cdc4, active compounds read low",0.992
same,normalized growth,"locus YFL029C, strain CAK1, active compounds read low",0.939
same,normalized growth,"locus YFR003C, strain YPI1, active compounds read low",0.99
same,normalized growth,"locus YFR019W, strain FAB1, active compounds read low",0.911
same,normalized growth,"locus YFR028C, strain CDC14, active compounds read low",0.974
same,normalized growth,"locus YGR040W, strain KSS1, active compounds read low",0.906
same,normalized growth,"locus YGR052W, strain FMP48, active compounds read low",0.922
same,normalized growth,"locus YGR092W, strain DBF2, active compounds read low",0.822
same,normalized growth,[2],0.862
same,normalized growth,"locus YHR079C, strain IRE1, active compounds read low",0.927
same,normalized growth,"locus YHR082C, strain KSP1, active compounds read low",0.962
same,normalized growth,"locus YHR205W, strain SCH9, active compounds read low",0.894
same,normalized growth,"locus YIL147C, strain SLN1, active compounds read low",0.981
same,normalized growth,"locus YJL095W, strain BCK1, active compounds read low",0.825
same,normalized growth,"locus YJL128C, strain PBS2, active compounds read low",0.956
same,normalized growth,"locus YJL157C, strain FAR1, active compounds read low",0.892
same,normalized growth,"locus YJR016C, strain ILV3, active compounds read low",0.985
same,normalized growth,"locus YJR066W, strain TOR1 (second series), active compounds read low",0.884
same,normalized growth,"locus YJR066W, strain TOR1, active compounds read low",0.935
same,normalized growth,"locus YKL048C, strain ELM1, active compounds read low",0.889
same,normalized growth,"locus YKL067W, strain YNK1, active compounds read low",0.935
same,normalized growth,"locus YKL101W, strain HSL1, active compounds read low",0.917
same,normalized growth,"locus YKL193C, strain SDS22, active compounds read low",0.96
same,normalized growth,"locus YKL203C, strain TOR2, active compounds read low",1.01
same,normalized growth,"locus YLR113W, strain HOG1, active compounds read low",0.787 (active)
same,normalized growth,"locus YLR133W, strain CKI1, active compounds read low",0.882
same,normalized growth,"locus YLR403W, strain SFP1, active compounds read low",0.913
same,normalized growth,"locus YML070W, strain DAK1, active compounds read low",0.887
same,normalized growth,"locus YMR001C, strain CDC5, active compounds read low",0.975
same,normalized growth,"locus YMR205C, strain PFK2 (second series), active compounds read low",0.923
same,normalized growth,"locus YMR277W, strain FCP1, active compounds read low",0.988
same,normalized growth,"locus YNL006W, strain LST8, active compounds read low",0.986
same,normalized growth,"locus YNL020C, strain ARK1, active compounds read low",0.887
same,normalized growth,"locus YNL161W, strain CBK1, active compounds read low",0.978
same,normalized growth,"locus YNL183C, strain NPR1, active compounds read low",0.965
same,normalized growth,"locus YNL207W, strain RIO2, active compounds read low",0.974
same,normalized growth,"locus YNL222W, strain SSU72, active compounds read low",0.982
same,normalized growth,"locus YNL307C, strain MCK1 (second series), active compounds read low",0.816
same,normalized growth,"locus YOL078W, strain AVO1, active compounds read low",0.96
same,normalized growth,"locus YOL136C, strain PFK27, active compounds read low",0.86
same,normalized growth,"locus YOR061W, strain CKA2, active compounds read low",0.847
same,normalized growth,"locus YOR119C, strain RIO1, active compounds read low",0.978
same,normalized growth,"locus YOR231W, strain MKK1, active compounds read low",0.869
same,normalized growth,"locus YOR329C, strain SCD5, active compounds read low",0.978
same,normalized growth,"locus YPL031C, strain PHO85, active compounds read low",0.94
same,normalized growth,"locus YPL153C, strain RAD53, active compounds read low",0.925
same,normalized growth,"locus YPL204W, strain HRR25, active compounds read low",0.889
same,normalized growth,"locus YPL209C, strain IPL1, active compounds read low",0.972
same,normalized growth,"locus YPL256C, strain CLN2, active compounds read low",0.863
same,normalized growth,"locus YPR025C, strain CCL1, active compounds read low",0.981
same,normalized growth,"locus YPR106W, strain ISR1, active compounds read low",0.969
same,normalized growth,"locus YPR111W, strain DBF20, active compounds read low",0.978
same,normalized growth,"strain NNK1, active compounds read low",0.961
same,normalized growth,"strain TSCII, active compounds read low",0.966
CC(C)(C)c1cc(C(=O)NNC(=O)c2cc(C(F)(F)F)cc(C(F)(F)F)c2)n(Cc2ccc(F)cc2)n1,normalized growth,[3],0.979
same,normalized growth,[4],1.03
same,normalized growth,[5],1.04
same,normalized growth,[1],0.964
same,normalized growth,[6],1.01
same,normalized growth,[7],0.979
same,normalized growth,[8],1.01
same,normalized growth,[2],1
same,normalized growth,[9],0.994
same,normalized growth,[10],0.997
same,normalized growth,[11],1.08
same,normalized growth,[12],1.02
same,normalized growth,[13],1.04
same,normalized growth,[14],0.999
same,normalized growth,[15],1.02
same,normalized growth,[16],0.987
same,normalized growth,[17],1
same,normalized growth,[18],1.02
same,normalized growth,[19],1
same,normalized growth,[20],0.984
same,normalized growth,[21],0.99
same,normalized growth,[22],0.997
same,normalized growth,[23],0.976
same,normalized growth,[24],1.01
same,normalized growth,[25],0.927
CCN1CCCC1CNC(=O)c1cc(S(N)(=O)=O)ccc1OC (configuration not stated),normalized growth,[3],0.972
same,normalized growth,"locus YAL040C, strain CLN3, active compounds read low",0.955
same,normalized growth,"locus YCL061C, strain MRC1 (second series), active compounds read low",0.984
same,normalized growth,"locus YDR363W, strain ESC2, active compounds read low",0.962
same,normalized growth,"locus YER002W, strain NOP16, active compounds read low",0.969
same,normalized growth,[11],0.973
same,normalized growth,[18],0.98
same,normalized growth,"locus YMR307W, strain GAS1, active compounds read low",1.02
same,normalized growth,[19],1.02
same,normalized growth,"locus YNL175C, strain NOP13, active compounds read low",0.978
same,normalized growth,"locus YNL197C, strain WHI3, active compounds read low",0.977
same,normalized growth,"locus YNL224C, strain SQS1, active compounds read low",0.992
same,normalized growth,[21],0.974
same,normalized growth,"locus YOR083W, strain WHI5 (second series), active compounds read low",0.963
same,normalized growth,[23],0.993
CC(=O)Nc1ccc(S(=O)(=O)Nc2c(C)n(C)n(-c3ccccc3)c2=O)cc1,normalized growth,[3],0.999
same,normalized growth,[4],0.947
same,normalized growth,[5],1.02
same,normalized growth,[1],1.04
same,normalized growth,[6],1.04
same,normalized growth,[7],0.995
same,normalized growth,[8],1.02
same,normalized growth,[2],1.11
same,normalized growth,[9],0.974
same,normalized growth,[10],1.02
same,normalized growth,[11],0.996
same,normalized growth,"locus YKL190W, strain CNB1, active compounds read low",1.01
same,normalized growth,[12],1.02
same,normalized growth,[13],0.995
same,normalized growth,[14],0.999
same,normalized growth,[15],1
same,normalized growth,[16],1.01
same,normalized growth,[17],1.01
same,normalized growth,[18],1.01
same,normalized growth,[19],1.06
same,normalized growth,[20],1
same,normalized growth,[21],1.01
same,normalized growth,[22],1
same,normalized growth,[23],0.974
same,normalized growth,[24],0.987
same,normalized growth,[25],1.07

# Source: PubChem BioAssay AID1159580 (chemical genetic matrix, 2015)
